From PubChem BioAssay
MLLE-PAM2 inh = inhibitors of PABP1 MLLE–PAM2 peptide binding, primary screen, biochemical, fluorescence polarization, FITC-PAM2, GST-MLLE; Polyadenylate-binding protein 1 (Homo sapiens), P11940; inhibition, % at 20 µM; 360,000 tested, 0.36% active; in the data active means inhibition above about 35%, passing the limit was not always enough;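 further: plate controls were DMSO wells with GST-MLLE for no effect and wells lacking GST-MLLE protein for full effect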
Target sequence (P11940 whole entry, looked up): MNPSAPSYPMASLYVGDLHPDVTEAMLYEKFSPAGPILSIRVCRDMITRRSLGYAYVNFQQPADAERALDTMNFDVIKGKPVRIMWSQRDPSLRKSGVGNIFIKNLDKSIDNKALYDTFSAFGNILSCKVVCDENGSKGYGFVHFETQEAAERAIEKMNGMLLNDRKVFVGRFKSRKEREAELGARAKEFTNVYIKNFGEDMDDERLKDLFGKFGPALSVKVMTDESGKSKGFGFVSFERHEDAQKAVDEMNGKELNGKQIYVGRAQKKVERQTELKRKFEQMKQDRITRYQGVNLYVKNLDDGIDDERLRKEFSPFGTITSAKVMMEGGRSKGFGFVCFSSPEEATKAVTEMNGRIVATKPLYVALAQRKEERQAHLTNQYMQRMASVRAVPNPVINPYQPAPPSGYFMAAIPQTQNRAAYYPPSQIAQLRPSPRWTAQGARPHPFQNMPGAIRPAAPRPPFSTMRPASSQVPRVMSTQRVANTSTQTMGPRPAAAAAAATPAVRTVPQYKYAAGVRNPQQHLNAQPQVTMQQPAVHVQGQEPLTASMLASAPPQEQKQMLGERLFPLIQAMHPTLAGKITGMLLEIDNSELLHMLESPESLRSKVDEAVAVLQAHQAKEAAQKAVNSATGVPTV
PABP FP inh = PABP poly(A) RNA binding inhibitors, primary screen, biochemical, fluorescence polarization, uHTS. Polyadenylate-binding protein 1 (Homo sapiens), P11940. 290,000 tested, 1% active. inhibition, % at 35 µM;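 further: calls also rest on retests at 20 µM and on dose response follow-up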
NRP1-CendR mod = modulators of CendR peptide binding to NRP-1, primary screen, biochemical, fluorescence polarization, uHTS; FAM-RPARPAR peptide binding to NRP-1; inhibition, % at 25 µM; 360,000 tested, 0.85% active; AID 602438, 2012;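 active means inhibition or corrected inhibition above about 18%, plus a signal ratio from 0.5 to 1.5, limit read from the data, passing the limit was not always enough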
eIF4H inh = human eIF4H binding inhibitors, primary screen, translation initiation inhibitor project, biochemical, uHTS, fluorescence polarization | Eukaryotic translation initiation factor 4H (Homo sapiens), Q15056 | eIF4H fluorescence polarization binding assay | inhibition, % at 35 µM | 290,000 tested, 0.94% active | AID 2012, 2009;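 further: calls also rest on retests at 20 µM and on dose response follow-up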
Active calls of the source: *; ? = inconclusive; . = no result given; + = active, no number. Sampled rows, rich in hits. Any-hit rate of the full collection: about 2.1%. Unless noted, how the calls were made is not given here.

SMILES	MLLE-PAM2 inh	PABP FP inh	NRP1-CendR mod	eIF4H inh
C=CCN1C=C2C(=O)C(C)(OC(=O)CCC(=O)OC)C(=O)C=C2C=C1C1CC1 (stereo not drawn)	40	25	38*	24
Cc1ccc(-c2ccc(CCC(=O)O)o2)cc1	9	-5	-6	-8
O=C1NCCN(Cc2ccc(Cl)c(F)c2)C1CC(=O)N1CCc2ccccc2C1 (stereo not drawn)	25	20	-6	54*
Cc1ccc(NC=C(S(=O)(=O)c2ccccc2)S(=O)(=O)c2ccccc2)cc1	9	10	29*	8
COc1ccc(Cl)cc1NC(=O)CN(C)C(=O)c1cccc2cccnc12	-6	.	-5	.
COc1ccccc1OCC(=O)Nc1nnc(-c2ccco2)s1	10	60*	-10	96*
CC1CCCC(N2CCN(S(=O)(=O)c3ccccc3)CC2)C1 (stereo not drawn)	9	27	-2	12
COc1ccccc1CNC(=O)COc1ccc(S(=O)(=O)N2CCOCC2)cc1C	2	-4	2	-6
CCN(CC)c1ccc(N/C(N)=N/c2nc(C(F)(F)F)cc(=O)[nH]2)cc1	-5	79*	-4	+
COc1ccc2c3c(cccc13)C(=O)N(O)C2=O	40*	8	17	95
O=C(CCC(=O)N1CCCc2ccccc21)N1CCN(S(=O)(=O)c2ccccc2)CC1	-3	-7	28*	-13
Cc1c(C(=O)Nc2ccccc2N2CCN(C)CC2)oc2ccc(F)cc12	-7	.	2	.
Nc1c(S(=O)(=O)O)cc(NC(=O)c2ccccc2)c2c1C(=O)c1ccccc1C2=O	17	112*	27*	?
COc1cc(C(=O)Nc2cc(S(C)(=O)=O)ccc2Cl)ccc1OCC(=O)N1CCOCC1	8	.	-5	.
NC(=O)C1CCN(c2nc(-c3ccc(Br)cc3)cs2)CC1	3	-6	3	1
COc1ccc(-c2c(-c3ccsc3)oc3ccc(N4CCOCC4)cc23)cn1	6	.	6	.
CC(O)/C=C/c1cccc[n+]1C (stereo not drawn)	-117	85*	-5	14
CCOC(=O)N1CCN(CC(=O)Nc2ccccc2C(=O)Nc2ccccc2)CC1	7	.	16	.
C/C(CC(=O)Nc1ccccn1)=N\NC(=O)C(=O)Nc1ccccc1C	0	-10	-1	14
CN(C(=O)c1cccc(NC(=O)Cc2ccc(NC(=O)C3CCN(C(=O)CCc4ccccc4)CC3)cc2)c1)C1CCCCC1	-11	.	3	.
Cc1ccc(C(=O)OCC(=O)Nc2ccc(C)c(S(=O)(=O)N3CCCCC3)c2)o1	6	.	12	.
CCCCNC(=O)c1nc(C2CCN(S(=O)(=O)c3ccc(F)c(F)c3)CC2)oc1-c1ccccc1	-5	.	-5	.
COc1cc(-c2nnc(SCc3cc(=O)oc4cc(O)c(O)cc34)o2)cc(OC)c1OC	-122	69*	-68	92*
O=Cc1ccc(-c2ccccc2C(=O)O)o1	-9	5	35*	-2
CC(=O)N(CC#CCN(C(C)=O)c1ccccc1)c1ccccc1	5	.	-10	.
SMILES	MLLE-PAM2 inh	PABP FP inh	NRP1-CendR mod	eIF4H inh
O=C(CCC(=O)OCC(=O)c1ccc(-c2ccccc2)cc1)Nc1cccc(Cl)c1	10	0	-2	-1
CC(=O)[C@H]1[C@@H]2C(=O)N(c3cccc(Cl)c3)C(=O)[C@@H]2[C@H]2c3ccccc3C=CN21	23	56*	-15	62
CC1(C(=O)NCc2ccccc2)CN(S(C)(=O)=O)CC(=O)N1CCc1ccccc1F (stereo not drawn)	.	.	11	.
N#CC1=C(N)SC(N)=C(C#N)C1CCC1CCCCC1	.	116*	.	122
COc1ccc(CCNC(=O)CCNC(=O)c2ccc([N+](=O)[O-])cc2)cc1	16	0	-5	-5
COc1cccc(C(CCc2cc(OC)c(OC)c(OC)c2)NC(C)=O)c1 (stereo not drawn)	9	.	8	.
N#Cc1c(SCC(=O)Nc2nncs2)sc2c(O)cc(=O)[nH]c12	-8	80*	-83	101*
c1ccc(-n2nnnc2NCCCN2CCOCC2)cc1	1	-3	30*	1
CCOC(=O)c1c(NC(=O)C(Sc2ccccc2)c2ccccc2)sc(C(N)=O)c1C (stereo not drawn)	19	2	-4	-10
Cc1c(NC(=O)CSc2nc(N)cc(N)n2)c(=O)n(-c2ccccc2)n1C	9	.	20*	.
CCOC(=O)C(=CNc1ccc(O)c(C(=O)OC)c1)C(=O)OCC	21	.	25*	.
Oc1ccc(/C=N/NC(=S)N/N=C/c2ccc(O)cc2)cc1	33	3	-13	10
O=C(NCCc1c[nH]c2ccccc12)c1[nH]c(C(F)(F)F)nc1-c1ccccc1	-3	.	1	.
COc1ccc(CNC(=O)c2ccc(CS(=O)(=O)c3ccc(Br)cc3)o2)cc1	-6	-8	0	-2
Cc1cccc(C)c1NC(=O)C1(C)CSCC(=O)N1CCc1ccccc1 (stereo not drawn)	.	.	2	.
CCN(CC(=O)Nc1cccc(S(=O)(=O)N2CCOCC2)c1)Cc1ccccc1	10	.	-3	.
O=C(N/N=C/c1cccc([N+](=O)[O-])c1)c1ccc2c(c1)OCCO2	-4	10	6	3
CC1Cc2ccccc2N1CC(=O)Nc1cc(S(=O)(=O)N2CCOCC2)ccc1Cl (stereo not drawn)	-3	.	-3	.
CCN(CC)Cc1c(O)ccc2c(C)c(CC(=O)OC)c(=O)oc12	0	.	47*	.
C=C1CCN([C@@H](CC(C)C)C(=O)NCc2ccc(Cl)c(Cl)c2)S(=O)(=O)c2ccccc21	8	.	32*	.
C=CCSC1=N/C(=C\C=C\c2ccco2)C(=O)S1	3	76*	-58	96*
NC(=O)c1sc2nc(-c3ccco3)ccc2c1N	-2	80*	-108	92*
O=C(Cn1c(=S)[nH]c2ccccc21)c1ccccc1	-101	10	33*	5
c1ccc(CNc2nc(NCc3ccccc3)c3sccc3n2)cc1	4	.	1	.
Cc1ccc(S(=O)(=O)/N=C2/NC(=O)/C(=C\c3ccco3)S2)cc1	4	54*	-152	66*
SMILES	MLLE-PAM2 inh	PABP FP inh	NRP1-CendR mod	eIF4H inh
CCOc1ccc(NC(=O)C2CCC(N3C(=O)C4CC=CCC4C3=O)CC2)cc1 (stereo not drawn)	0	1	29*	-9
Cc1cc(C)n2nc3ccccc3c2n1	13	-5	4	106
O=c1[nH]c(Nc2ccccn2)cc2ccccc12	17	.	45*	.
CC(C)Sc1nc2ccccc2c(=O)[nH]1	2	1	0	-1
CCCN1C(=O)SC(CC(=O)Nc2ccc(C)cc2)C1=O (stereo not drawn)	45*	-18	14	-4
COc1ccc(C(=O)NC(=S)Nc2nc(C)c(C(=O)N(C)C)s2)cc1	45*	16	-6	6
O=C(NCCC(F)(F)F)C1Cc2c(-c3ccc(Cl)cc3)ccnc2O1 (stereo not drawn)	-3	.	27*	.
Clc1ccc(-c2cn3cccnc3n2)cc1	-3	4	-26	2
